Results on 8 sequences are retold here after paper PMC7862700, “An all-to-all approach to the identification of sequence-specific readers for epigenetic DNA modifications on cytosine”.

Holding throughout (experiment): DAPPL (digital affinity profiling via proximity ligation, sequencing); 10 mM Tris-HCl pH 7.5, 50 mM NaCl, 1 mM DTT, 4% glycerol, room temperature, 30 min; GST-TFs on glutathione beads, 16-mer random dsDNA library, 0.1% formaldehyde crosslink after washing; high values mean tight binding
In assay [1] the target is T1, FEV (Homo sapiens, UniProt Q99581 1-238).
T1 sequence: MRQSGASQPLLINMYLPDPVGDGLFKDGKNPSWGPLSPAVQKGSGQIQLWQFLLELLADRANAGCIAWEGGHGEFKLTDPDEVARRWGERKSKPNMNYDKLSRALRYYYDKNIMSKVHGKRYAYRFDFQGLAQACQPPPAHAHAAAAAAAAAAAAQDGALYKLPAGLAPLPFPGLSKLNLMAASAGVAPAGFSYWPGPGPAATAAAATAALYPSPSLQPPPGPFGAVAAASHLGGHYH
The following applies: protein: recombinant; tags: N-terminal GST; dsDNA, one strand shown. The procedure, abridged: (§1)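 Binding signal is each hexamer's read frequency for a factor divided by its frequency in the tag-only sample. The factors were GST-fused human transcription factors from yeast, captured on glutathione beads, DNA-barcoded and pooled with that sample. Pools were incubated with 200 nmole of a random double-stranded 16-mer DNA library in Tris/NaCl/DTT/glycerol buffer at room temperature for 30 min, then washed, crosslinked with 0.1% formaldehyde, proximity-ligated with BsaI/T4 ligase (1 h, 37 °C), PCR-amplified and sequenced on an Illumina NextSeq500.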

For assay [2], the target named is ETV5 (Homo sapiens, UniProt P41161 1-510). The note with it: protein: recombinant; tags: N-terminal GST; dsDNA, one strand shown. The method in brief:
as §1

Assay [3] addresses HSF1 (Homo sapiens, UniProt Q00613 1-529). The following applies: protein: recombinant; tags: N-terminal GST; chain copies: 3; dsDNA, one strand shown. The method in brief: as §1
The target of assay [4] is T2, SPIC (Homo sapiens, UniProt Q8N5J4 1-248).
T2 sequence: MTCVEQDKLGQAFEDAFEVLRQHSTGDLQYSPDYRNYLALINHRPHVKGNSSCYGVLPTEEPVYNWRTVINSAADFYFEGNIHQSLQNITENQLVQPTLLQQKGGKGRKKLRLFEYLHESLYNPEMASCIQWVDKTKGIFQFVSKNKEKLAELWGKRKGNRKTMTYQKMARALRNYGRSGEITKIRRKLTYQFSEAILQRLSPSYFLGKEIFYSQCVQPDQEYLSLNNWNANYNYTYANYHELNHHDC
The following applies: protein: recombinant; tags: N-terminal GST; dsDNA, one strand shown. The method in brief: as §1

The target in assay [5] is ELF4 (Homo sapiens, UniProt Q99607 1-663). The following applies: protein: recombinant; tags: N-terminal GST; dsDNA, one strand shown. The procedure, abridged: as §1
The target in assay [6] is T3, ELK4 (Homo sapiens, UniProt P28324-2 1-405).
T3 sequence: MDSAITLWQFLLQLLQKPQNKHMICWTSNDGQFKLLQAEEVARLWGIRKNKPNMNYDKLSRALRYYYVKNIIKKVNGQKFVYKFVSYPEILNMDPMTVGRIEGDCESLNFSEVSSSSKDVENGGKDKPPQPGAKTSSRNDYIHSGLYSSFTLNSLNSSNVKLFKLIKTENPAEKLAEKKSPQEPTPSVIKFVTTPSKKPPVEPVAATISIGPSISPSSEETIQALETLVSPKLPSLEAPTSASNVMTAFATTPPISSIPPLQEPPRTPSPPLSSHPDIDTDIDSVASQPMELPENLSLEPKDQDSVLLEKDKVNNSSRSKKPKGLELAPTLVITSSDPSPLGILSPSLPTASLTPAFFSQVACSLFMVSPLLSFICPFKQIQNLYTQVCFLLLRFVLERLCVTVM
The note with it: protein: recombinant; tags: N-terminal GST; dsDNA, one strand shown. The method in brief: as §1

Assay [7] deals with T4, ETV2 (Homo sapiens, UniProt O00321 1-342).
T4 sequence: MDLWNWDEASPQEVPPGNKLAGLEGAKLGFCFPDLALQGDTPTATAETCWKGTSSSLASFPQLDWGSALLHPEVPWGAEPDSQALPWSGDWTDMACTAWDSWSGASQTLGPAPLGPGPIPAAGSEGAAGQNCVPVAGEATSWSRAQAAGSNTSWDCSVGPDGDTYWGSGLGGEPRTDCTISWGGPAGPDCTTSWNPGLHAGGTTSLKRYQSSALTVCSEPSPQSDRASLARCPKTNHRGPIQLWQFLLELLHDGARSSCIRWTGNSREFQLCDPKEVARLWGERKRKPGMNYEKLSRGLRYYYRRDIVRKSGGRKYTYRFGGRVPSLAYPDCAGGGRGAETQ
The note with it: protein: recombinant; tags: N-terminal GST; dsDNA, one strand shown. The procedure, abridged: as §1

The target of assay [8] is T5, ELF3 (Homo sapiens, UniProt P78545 1-371).
T5 sequence: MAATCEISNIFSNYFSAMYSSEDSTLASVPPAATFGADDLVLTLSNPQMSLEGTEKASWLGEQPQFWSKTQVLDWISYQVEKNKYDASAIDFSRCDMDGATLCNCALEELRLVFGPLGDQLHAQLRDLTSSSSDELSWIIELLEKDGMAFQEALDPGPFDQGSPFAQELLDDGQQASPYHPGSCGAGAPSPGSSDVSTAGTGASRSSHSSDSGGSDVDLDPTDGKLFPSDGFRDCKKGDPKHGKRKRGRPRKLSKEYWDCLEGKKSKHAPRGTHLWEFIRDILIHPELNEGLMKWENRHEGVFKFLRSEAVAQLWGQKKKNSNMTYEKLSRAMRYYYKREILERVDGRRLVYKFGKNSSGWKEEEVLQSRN
The note with it: protein: recombinant; tags: N-terminal GST; dsDNA, one strand shown. The method in brief: as §1

The target in assay [9] is CRX (Homo sapiens, UniProt O43186 1-299). The note with it: protein: recombinant; tags: N-terminal GST; dsDNA, one strand shown. The procedure, abridged:
as §1

In assay [10] the target is ETV1 (Homo sapiens, UniProt P50549 1-477). The following applies: protein: recombinant; tags: N-terminal GST; dsDNA, one strand shown. The method in brief:
as §1

Chain of ETV1 (P50549 whole entry): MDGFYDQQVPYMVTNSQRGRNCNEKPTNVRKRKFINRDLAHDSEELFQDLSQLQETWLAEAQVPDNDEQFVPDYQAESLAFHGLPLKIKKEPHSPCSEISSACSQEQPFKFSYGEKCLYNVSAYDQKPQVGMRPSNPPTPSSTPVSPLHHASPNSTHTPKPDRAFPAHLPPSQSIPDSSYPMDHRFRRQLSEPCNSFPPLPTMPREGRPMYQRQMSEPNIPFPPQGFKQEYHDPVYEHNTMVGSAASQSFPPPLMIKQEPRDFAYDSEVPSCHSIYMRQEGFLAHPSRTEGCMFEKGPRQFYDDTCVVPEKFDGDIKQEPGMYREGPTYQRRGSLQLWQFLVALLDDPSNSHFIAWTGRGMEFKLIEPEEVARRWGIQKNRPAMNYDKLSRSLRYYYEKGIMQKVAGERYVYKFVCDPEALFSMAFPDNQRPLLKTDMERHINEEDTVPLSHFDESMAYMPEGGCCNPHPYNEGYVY
Chain of ETV5 (P41161 whole entry): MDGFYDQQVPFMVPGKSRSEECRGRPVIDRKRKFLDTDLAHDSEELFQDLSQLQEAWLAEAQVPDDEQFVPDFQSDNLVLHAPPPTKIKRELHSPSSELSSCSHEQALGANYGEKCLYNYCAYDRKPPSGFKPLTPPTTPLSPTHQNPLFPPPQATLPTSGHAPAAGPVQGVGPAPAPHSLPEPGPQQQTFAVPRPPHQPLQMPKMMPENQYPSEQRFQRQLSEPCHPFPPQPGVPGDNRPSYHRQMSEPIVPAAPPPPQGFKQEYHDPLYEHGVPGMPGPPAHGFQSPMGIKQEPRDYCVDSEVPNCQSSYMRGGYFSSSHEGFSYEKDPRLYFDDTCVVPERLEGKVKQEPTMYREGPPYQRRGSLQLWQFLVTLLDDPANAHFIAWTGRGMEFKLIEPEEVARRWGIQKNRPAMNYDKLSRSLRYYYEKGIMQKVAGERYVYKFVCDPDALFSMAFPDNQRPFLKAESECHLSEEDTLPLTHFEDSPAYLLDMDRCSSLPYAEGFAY
Chain of HSF1 (Q00613 whole entry): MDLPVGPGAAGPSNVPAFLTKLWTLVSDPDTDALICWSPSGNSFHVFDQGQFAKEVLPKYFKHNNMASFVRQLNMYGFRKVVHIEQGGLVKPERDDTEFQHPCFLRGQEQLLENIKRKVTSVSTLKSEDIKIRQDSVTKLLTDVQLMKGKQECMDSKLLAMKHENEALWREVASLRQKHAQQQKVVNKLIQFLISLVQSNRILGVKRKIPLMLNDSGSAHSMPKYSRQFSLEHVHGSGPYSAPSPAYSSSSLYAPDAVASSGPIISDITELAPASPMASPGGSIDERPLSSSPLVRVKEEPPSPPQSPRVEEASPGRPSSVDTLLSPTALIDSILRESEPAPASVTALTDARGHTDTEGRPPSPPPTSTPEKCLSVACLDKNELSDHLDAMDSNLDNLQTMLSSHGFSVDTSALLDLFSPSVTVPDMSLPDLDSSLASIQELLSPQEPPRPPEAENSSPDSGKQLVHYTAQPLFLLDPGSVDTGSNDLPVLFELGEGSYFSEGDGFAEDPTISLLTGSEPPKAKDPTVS
Chain of CRX (O43186 whole entry): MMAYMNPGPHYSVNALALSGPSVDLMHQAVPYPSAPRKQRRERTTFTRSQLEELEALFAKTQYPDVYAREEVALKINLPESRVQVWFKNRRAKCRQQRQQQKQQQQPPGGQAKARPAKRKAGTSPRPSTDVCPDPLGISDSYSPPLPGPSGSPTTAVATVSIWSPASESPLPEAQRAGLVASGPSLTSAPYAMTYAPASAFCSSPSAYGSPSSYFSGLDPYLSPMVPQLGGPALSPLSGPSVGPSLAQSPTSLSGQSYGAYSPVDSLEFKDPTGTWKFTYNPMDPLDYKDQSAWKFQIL
Chain of ELF4 (Q99607 whole entry): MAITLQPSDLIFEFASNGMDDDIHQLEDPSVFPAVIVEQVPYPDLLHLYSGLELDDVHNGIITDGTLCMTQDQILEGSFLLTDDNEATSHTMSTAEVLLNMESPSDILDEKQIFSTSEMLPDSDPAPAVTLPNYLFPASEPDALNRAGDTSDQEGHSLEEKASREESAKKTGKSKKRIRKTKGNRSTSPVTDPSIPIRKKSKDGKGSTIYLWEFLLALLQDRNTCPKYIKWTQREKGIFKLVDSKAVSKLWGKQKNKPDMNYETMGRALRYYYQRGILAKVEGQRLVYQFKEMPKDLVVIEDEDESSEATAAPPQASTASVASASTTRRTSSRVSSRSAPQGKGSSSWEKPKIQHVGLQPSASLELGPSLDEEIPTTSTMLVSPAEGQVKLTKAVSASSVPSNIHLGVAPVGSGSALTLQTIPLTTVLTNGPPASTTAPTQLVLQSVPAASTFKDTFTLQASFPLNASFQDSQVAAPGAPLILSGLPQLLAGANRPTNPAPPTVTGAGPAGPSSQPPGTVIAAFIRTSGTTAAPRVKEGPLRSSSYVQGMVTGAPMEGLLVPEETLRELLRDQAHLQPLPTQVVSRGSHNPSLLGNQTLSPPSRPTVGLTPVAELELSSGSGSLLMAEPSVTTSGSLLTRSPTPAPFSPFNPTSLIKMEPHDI

For the sequence TATCTC, the binding signal in [1] was 1.27 fold enrichment (6-mer frequency, TF over GST control); in assay [2] it was 1.2 fold enrichment (6-mer frequency, TF over GST control); in [3], 1.45 fold enrichment (6-mer frequency, TF over GST control); in [4] it was 1.21 fold enrichment (6-mer frequency, TF over GST control); in [5], 1.21 fold enrichment (6-mer frequency, TF over GST control); in assay [6], 1.27 fold enrichment (6-mer frequency, TF over GST control). Besides, the binding signal in [7] was 1.18 fold enrichment (6-mer frequency, TF over GST control); in assay [8], 1.16 fold enrichment (6-mer frequency, TF over GST control); in [9] it was 1.76 fold enrichment (6-mer frequency, TF over GST control); in assay [10] it was 1.3 fold enrichment (6-mer frequency, TF over GST control).

For TCACGC, the binding signal in assay [1] is 1.18 fold enrichment (6-mer frequency, TF over GST control); in [2] it was 1.15 fold enrichment (6-mer frequency, TF over GST control); in [3], 1.08 fold enrichment (6-mer frequency, TF over GST control); in [4] it was 1.25 fold enrichment (6-mer frequency, TF over GST control); in assay [5], 1.16 fold enrichment (6-mer frequency, TF over GST control); in assay [6] it was 1.34 fold enrichment (6-mer frequency, TF over GST control). Also, the binding signal in assay [7] was 1.26 fold enrichment (6-mer frequency, TF over GST control); in assay [8], 1.35 fold enrichment (6-mer frequency, TF over GST control); in assay [9], 1.02 fold enrichment (6-mer frequency, TF over GST control); in [10], 1.13 fold enrichment (6-mer frequency, TF over GST control).

Take TTCCTG: the binding signal was 2.13 fold enrichment (6-mer frequency, TF over GST control) in [1]; 2.57 fold enrichment (6-mer frequency, TF over GST control) in [2]; 1.63 fold enrichment (6-mer frequency, TF over GST control) in assay [3]; 2.31 fold enrichment (6-mer frequency, TF over GST control) in assay [4]; 2.05 fold enrichment (6-mer frequency, TF over GST control) in assay [5]; 1.78 fold enrichment (6-mer frequency, TF over GST control) in assay [6]. Besides, the binding signal was 2.46 fold enrichment (6-mer frequency, TF over GST control) in assay [7]; 2.23 fold enrichment (6-mer frequency, TF over GST control) in assay [8]; 1.12 fold enrichment (6-mer frequency, TF over GST control) in [9]; 2.22 fold enrichment (6-mer frequency, TF over GST control) in assay [10].

With ATTATG, the binding signal is 1.13 fold enrichment (6-mer frequency, TF over GST control) in assay [1]; 1.26 fold enrichment (6-mer frequency, TF over GST control) in assay [2]; 1.68 fold enrichment (6-mer frequency, TF over GST control) in assay [3]; 1.42 fold enrichment (6-mer frequency, TF over GST control) in assay [4]; 1.22 fold enrichment (6-mer frequency, TF over GST control) in assay [5]; 1.11 fold enrichment (6-mer frequency, TF over GST control) in [6]. Moreover, the binding signal in [7] was 1.03 fold enrichment (6-mer frequency, TF over GST control); in assay [8], 1.48 fold enrichment (6-mer frequency, TF over GST control); in [9], 2.58 fold enrichment (6-mer frequency, TF over GST control); in assay [10] it was 1.21 fold enrichment (6-mer frequency, TF over GST control).

On to CCTTAA, for which the binding signal in [1] was 1.33 fold enrichment (6-mer frequency, TF over GST control); in [2], 1.25 fold enrichment (6-mer frequency, TF over GST control); in [3], 1.62 fold enrichment (6-mer frequency, TF over GST control); in [4] it was 1.22 fold enrichment (6-mer frequency, TF over GST control); in assay [5] it was 1.3 fold enrichment (6-mer frequency, TF over GST control); in assay [6] it was 1.27 fold enrichment (6-mer frequency, TF over GST control). Moreover, the binding signal in assay [7] was 1.35 fold enrichment (6-mer frequency, TF over GST control); in [8] it was 1.37 fold enrichment (6-mer frequency, TF over GST control); in assay [9], 2.17 fold enrichment (6-mer frequency, TF over GST control); in [10], 1.34 fold enrichment (6-mer frequency, TF over GST control).

In the case of GCTCAA, the binding signal in assay [1] was 1.07 fold enrichment (6-mer frequency, TF over GST control); in assay [2], 1.12 fold enrichment (6-mer frequency, TF over GST control); in assay [3], 1.16 fold enrichment (6-mer frequency, TF over GST control); in assay [4], 1.19 fold enrichment (6-mer frequency, TF over GST control); in assay [5], 1.16 fold enrichment (6-mer frequency, TF over GST control); in assay [6], 1.03 fold enrichment (6-mer frequency, TF over GST control). Moreover, the binding signal in assay [7] was 1.1 fold enrichment (6-mer frequency, TF over GST control); in assay [8], 1.11 fold enrichment (6-mer frequency, TF over GST control); in [9], 1.31 fold enrichment (6-mer frequency, TF over GST control); in assay [10], 1.1 fold enrichment (6-mer frequency, TF over GST control).

In the case of TTATGG, the binding signal in [1] is 1.33 fold enrichment (6-mer frequency, TF over GST control); in [2], 1.39 fold enrichment (6-mer frequency, TF over GST control); in assay [3] it was 1.74 fold enrichment (6-mer frequency, TF over GST control); in assay [4] it was 1.53 fold enrichment (6-mer frequency, TF over GST control); in [5], 1.31 fold enrichment (6-mer frequency, TF over GST control); in assay [6] it was 1.24 fold enrichment (6-mer frequency, TF over GST control). For the same sequence, the binding signal is 1.45 fold enrichment (6-mer frequency, TF over GST control) in assay [7]; 1.53 fold enrichment (6-mer frequency, TF over GST control) in assay [8]; 2.62 fold enrichment (6-mer frequency, TF over GST control) in [9]; 1.41 fold enrichment (6-mer frequency, TF over GST control) in assay [10].

For CGATTT, the binding signal in assay [1] was 1.22 fold enrichment (6-mer frequency, TF over GST control); in assay [2] it was 1.23 fold enrichment (6-mer frequency, TF over GST control); in assay [3] it was 1.38 fold enrichment (6-mer frequency, TF over GST control); in assay [4], 1.22 fold enrichment (6-mer frequency, TF over GST control); in assay [5] it was 1.19 fold enrichment (6-mer frequency, TF over GST control); in assay [6] it was 1.14 fold enrichment (6-mer frequency, TF over GST control). Further, the binding signal is 1.13 fold enrichment (6-mer frequency, TF over GST control) in [7]; 1.23 fold enrichment (6-mer frequency, TF over GST control) in assay [8]; 1.58 fold enrichment (6-mer frequency, TF over GST control) in [9]; 1.17 fold enrichment (6-mer frequency, TF over GST control) in assay [10].
